The experiment concerns 4T1. The experiment in a line: % inhibition of 4T1 cell number vs DMSO control; higher = stronger growth inhibition. As to conditions: 1 µM, 3 days. Summed up:
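4T1-H2B-GFP mouse breast cancer cells (3000 per well, 2% FBS medium) were seeded in 96-well imaging plates on plastic, denuded lung or mCAF1 fibroblast-derived matrix, Matrigel (15 μg/mL) or 0.2% gelatin; edge wells were left unused. After 16 h, kinase inhibitors were added at 1 μM final for 3 days. Plates were formalin-fixed, DAPI-stained and imaged on an INCell Analyzer 2200, and GFP-positive nuclei were counted. Percent inhibition of cell number was calculated relative to DMSO control.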

Where [1] appears, read: substrate: lung fibroblast-derived matrix.
[2] abbreviates: substrate: mCAF1 fibroblast-derived matrix.

Counter-ions that a name gives are not always drawn.

Regarding `CCOC(=O)c1c(C)[nH]c(/C=C2\C(=O)Nc3ccccc32)c1C` [VEGF Receptor 2 Kinase Inhibitor I], the “% inhibition of 4T1 cell number” value was 21.5% (substrate: Matrigel); -34.8% (substrate: gelatin); -12.5% under setting [1]; -29.2% under setting [2]; 16.8% (substrate: plastic).
The matching figures for `CCCCCCOC(=O)[C@]1(O)C[C@@H]2O[C@@]1(C)n1c3ccccc3c3c4c(c5c6ccccc6n2c5c31)C(=O)NC4`: -41.8%, -0.139%, -8.63%, 13.5% and -74.7%.
Consider `COc1cc2c(cc1OC)-c1[nH]nc(Nc3cccc(F)c3)c1C2` [PDGF Receptor Tyrosine Kinase Inhibitor IV], for which the “% inhibition of 4T1 cell number” value is, setting by setting: (substrate: Matrigel) 94.6%; (substrate: gelatin) 84.5%; under setting [1], -13.5%; under setting [2], 89.7%; (substrate: plastic) 74.7%.
The matching figures for `Cn1sc(=O)n(Cc2ccccc2)c1=O` [GSK-3b Inhibitor I]: -33.1%, 10.3%, 9.49%, 21.6% and -62.7%.
The matching figures for `c1ccc2c(-c3ccncc3)c[nH]c2c1` [Rho Kinase Inhibitor III, Rockout]: -26.4%, -33.3%, -7.01%, 37.7% and -78.9%.
The matching figures for `COc1cc2ncnc(Nc3cccc(O)c3)c2cc1OC` [WHI-P180, Hydrochloride]: 35.6%, 65.6%, 9.03%, -4.63% and 37.6%.
Take `C[C@@H](N)C1CCC(C(=O)Nc2ccncc2)CC1` (stereo not given in full): the “% inhibition of 4T1 cell number” value reads like this: (substrate: Matrigel) -13.2%; (substrate: gelatin) -4.77%; under setting [1], -5.27%; under setting [2], 9.93%; (substrate: plastic) -47.5%.
The matching figures for `COc1ccc2c(c1)c1c3c(c4c5ccccc5n(C)c4c1n2CC(O)CN(C)C)C(=O)NC3=O` (stereo not given): -13%, -19%, -1%, 17.9% and -42.9%.
The matching figures for `CC(C)(C)c1ccc(S(=O)(=O)Nc2ccc(-n3ccnc3)cc2)cc1` [Stem-Cell Factor/c-Kit Inhibitor, ISCK03]: 40.2%, 60.6%, 90.5%, 7.06% and 39.4%.
The matching figures for `OCC(O)CCO/N=C1\C(c2c(O)[nH]c3ccccc23)=Nc2ccccc21` (stereo not given) [Indirubin Derivative E804]: -31.7%, 0.993%, -5.02%, 85.4% and 67.7%.
On to `CS(=O)(=O)c1ccc(-c2nc(-c3ccc(F)cc3)c(-c3ccncc3)[nH]2)cc1`, for which the “% inhibition of 4T1 cell number” value (substrate: Matrigel) amounted to 37.9%; the “% inhibition of 4T1 cell number” value (substrate: gelatin) was 63%; the “% inhibition of 4T1 cell number” value under setting [1] is -4.16%; the “% inhibition of 4T1 cell number” value under setting [2] amounted to 14.7%; the “% inhibition of 4T1 cell number” value (substrate: plastic) turned out to be 52.9%.
As to `Nc1nccc(-c2c(-c3ccc(F)cc3)ncn2C2CCNCC2)n1`, the “% inhibition of 4T1 cell number” value was -17.8% (substrate: Matrigel); -10.4% (substrate: gelatin); 11.7% under setting [1]; 29.5% under setting [2]; -59.1% (substrate: plastic).
The matching figures for `Nc1ncnc2c1c(I)cn2[C@@H]1O[C@H](CO)[C@@H](O)[C@H]1O` [5-Iodotubercidin]: 15.7%, 59.3%, 7.74%, 34.1% and 24.1%.
The matching figures for `O=C1C(=Cc2ccc(O)cc2)C2=Nc3ccccc3C2=C1C1=C2C(=Nc3ccccc32)C(=Cc2ccc(O)cc2)C1=O` [Scytonemin, Lyngbya sp.]: 46.6%, 52.5%, 65.9%, 26.2% and 39.5%.
The matching figures for `O=C(Nc1cc(Cl)cc2c1[nH]c1cnccc12)c1cccnc1` [IKK Inhibitor X]: 42.5%, 25.8%, -6.01%, -10% and 57.7%.
As for `O=S(=O)(c1cccc2cnccc12)N1CCCNCC1` [HA 1077, Dihydrochloride], the “% inhibition of 4T1 cell number” value was 25.3% (substrate: Matrigel); 21.7% (substrate: gelatin); -23.5% under setting [1]; 4.22% under setting [2]; 21.9% (substrate: plastic).
In the case of `CNc1cc2c(Nc3cccc(Br)c3)ncnc2cn1`, the “% inhibition of 4T1 cell number” value (substrate: Matrigel) is -6.51%; the “% inhibition of 4T1 cell number” value (substrate: gelatin) is -93.8%; the “% inhibition of 4T1 cell number” value under setting [1] was 25.4%; the “% inhibition of 4T1 cell number” value under setting [2] was 6.09%; the “% inhibition of 4T1 cell number” value (substrate: plastic) is -25.5%.
For `Cc1cncc2cccc(S(=O)(=O)N3CCCN(C(=O)CN)C[C@@H]3C)c12` [Rho Kinase Inhibitor IV], the “% inhibition of 4T1 cell number” value reads like this: (substrate: Matrigel) -39.7%; (substrate: gelatin) -28.9%; under setting [1], 92.9%; under setting [2], 15.7%; (substrate: plastic) -103%.
The matching figures for `N#C/C(=C(/N)Sc1ccccc1N)c1cccc(C(O)c2ccncc2)c1` (stereo not given) [MEK Inhibitor I]: -42.3%, 30.7%, 50.2%, 40.9% and -71.7%.
The matching figures for `O=C1c2ccccc2-c2nc3nnnn3nc21` [PDK1/Akt/Flt Dual Pathway Inhibitor]: 99%, 97.3%, -19.8%, 95.4% and 97%.
The matching figures for `COc1cccc(-c2cc(=O)c3ccccc3o2)c1N`: -3.15%, -1.31%, -10.2%, 25.7% and -41.4%.
Turning to `Fc1ccc(-c2nc3n(c2-c2ccncc2)CCS3)cc1`, the “% inhibition of 4T1 cell number” value is 28.9% (substrate: Matrigel); 18.4% (substrate: gelatin); -11.4% under setting [1]; 18.8% under setting [2]; 9.54% (substrate: plastic).
As to `Cc1ncc2ccccc2c1C#N` [4-Cyano-3-methylisoquinoline], the “% inhibition of 4T1 cell number” value (substrate: Matrigel) was determined as 48.6%; the “% inhibition of 4T1 cell number” value (substrate: gelatin) stood at 52.6%; the “% inhibition of 4T1 cell number” value under setting [1] was -13.2%; the “% inhibition of 4T1 cell number” value under setting [2] is -46.1%; the “% inhibition of 4T1 cell number” value (substrate: plastic) is 56.8%.

These data come from the supplement of paper PMC8269313.
